# In publication PMC5540273 (PLoS ONE, 2017):
# Tests used:
# Settings in all cases: concentration: 1 μM, replicates: in singlicate; n = 1
# PKAC-alpha = system: T1, PKAC-alpha
# T1 construct: gene PRKACA
# PKAC-beta = system: T2, PKAC-beta
# T2 construct: gene PRKACB
# PKMYT1 = system: PKMYT1
# PKN1 = system: PKN1
# PKN2 = system: PKN2
# PLK1 = system: PLK1
# PLK2 = system: PLK2
# PLK3 = system: PLK3
# PLK4 = system: PLK4
# PRKCD = system: PRKCD
# PRKCE = system: PRKCE
# PRKCH = system: PRKCH
# PRKCI = system: PRKCI
# PRKCQ = system: PRKCQ
# PRKD1 = system: PRKD1
# PRKD2 = system: PRKD2
# PRKD3 = system: PRKD3
# PRKG1 = system: PRKG1
# PRKG2 = system: PRKG2
# PRKR = system: T3, PRKR
# T3 construct: gene EIF2AK2
# 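Note: KINOMEscan kinase panel screen.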
SMILES,%Inh (PKAC-alpha),%Inh (PKAC-beta),%Inh (PKMYT1),%Inh (PKN1),%Inh (PKN2),%Inh (PLK1),%Inh (PLK2),%Inh (PLK3),%Inh (PLK4),%Inh (PRKCD),%Inh (PRKCE),%Inh (PRKCH),%Inh (PRKCI),%Inh (PRKCQ),%Inh (PRKD1),%Inh (PRKD2),%Inh (PRKD3),%Inh (PRKG1),%Inh (PRKG2),%Inh (PRKR)
Nc1nc(-c2ccccc2F)c(-c2ccnc3ccccc23)s1 [GW560459],0%,3%,0%,3%,0%,2%,0%,0%,0%,0%,17%,11%,13%,0%,0%,0%,27%,1%,0%,0%
COc1ccc(-c2coc3ccc(-c4nnc(SCc5cccc(C#N)c5)o4)cc23)cc1,11%,0%,0%,32%,0%,0%,11%,12%,18%,12%,0%,0%,0%,31%,0%,23%,0%,0%,21%,0%
COc1cccc(-n2cnc3c(N)ncnc32)c1 [SKF-97416],11%,20%,10%,0%,24%,58%,43%,18%,21%,6%,33%,0%,25%,1%,0%,0%,0%,19%,14%,13%
CCC(=O)c1c(-c2ccccc2)c2cc(Cl)ccc2c(=O)n1Cc1ccc(C(=O)O)cc1,0%,0%,1%,0%,0%,0%,7%,0%,0%,0%,0%,0%,0%,9%,0%,6%,0%,0%,0%,0%
COC(=O)c1c(-c2ccccc2)c2cc(Br)ccc2c(=O)n1Cc1ccc(S(C)(=O)=O)cc1,11%,0%,0%,1%,0%,0%,17%,15%,32%,0%,1%,4%,0%,37%,0%,0%,0%,0%,8%,0%
CC(C)(C)c1ccc(C(=O)Nc2cn3cc(-c4ccccc4)ccc3n2)cc1,0%,7%,0%,0%,16%,0%,0%,13%,40%,0%,5%,0%,10%,37%,8%,19%,4%,1%,0%,0%
COc1cc2ncn(-c3cc(OCCCc4ccccc4)c(C(N)=O)s3)c2cc1OC [GSK205189],0%,5%,0%,0%,16%,–,98.2%,92.3%,0%,0%,0%,0%,13%,19%,0%,23%,0%,0%,0%,0%
Cc1cccc(-c2cc(-c3c[nH]nc3-c3ccccn3)ccn2)c1 [GW679395],0%,0%,1%,0%,0%,0%,0%,0%,0%,0%,13%,0%,4%,35%,57%,48%,22%,0%,0%,0%
CCC(=O)c1c(-c2ccccc2)c2cc(Cl)ccc2c(=O)n1Cc1cc(C(=O)NC2CC2)n(C)n1,0%,0%,5%,0%,0%,0%,2%,7%,10%,8%,20%,0%,0%,41%,0%,3%,0%,0%,0%,0%
COc1ccc(CNC(=O)NC2CCN(c3ccnc(Nc4ccc(F)cc4)n3)C2)cc1 (stereo not shown) [GSK1379706],0%,0%,10%,14%,0%,10%,0%,0%,19%,0%,27%,12%,0%,15%,0%,14%,15%,0%,20%,15%
